From PubChem BioAssay (NCATS)
Results filed as inconclusive are left out. Where a call stands in place of a potency, no number is given. Activity calls are given as the source filed them. Calls come from the whole dose curve; as a rule, active = well fitted inhibition curve with a large enough effect; inconclusive = small, poorly fitted or top-dose-only effect; inactive = no such curve, though single readings can be large or run the other way.

Tested on: Zika virus NS2B-NS3 protease (unlinked complex)
Test: Primary screen GU Rhodamine qHTS for Zika virus inhibitors: Unlinked NS2B-NS3 protease assay (AID 1347159); note: nearly all actives have a fitted effect of over 60% in size
Details: Recombinant ZIKV NS2B-NS3 protease, Rhodamine110 substrate fluorescence; series mostly up to 107 µM
How it was run: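 Compounds, tested up to 114 microM, were incubated for 15 minutes with 25 nM unlinked NS2B-NS3 protease at pH 8.0. Cleavage of 1.5 microM Rhodamine110 substrate was then followed by fluorescence for 15 minutes.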
Potency is the fitted concentration of half-maximal effect.

Compound | Potency
CCC/C=C/c1cc2c(C=O)c(O)c(CC=C(C)C)cc2o1 | 7.94 µM (active)
CCCCc1ccc(NS(=O)(=O)c2ccc(F)cc2)cc1 | 50.1 µM (active)
N#Cc1cccc(C(=O)Nc2cc(-c3ccccc3)nn2-c2ccccc2)c1 | inactive
CC(C)=CCC/C(C)=C/COCC1OC(n2ccc(=O)[nH]c2=O)C(O)C1O (stereo not given) | inactive
O=C(N[C@H]1CCN(C(=O)c2cc(C(F)(F)F)cc(C(F)(F)F)c2)[C@H](Cc2ccc(Cl)cc2)C1)c1ccnc2ccccc12 | inactive
O=C(CSc1nc2ccccc2c(=O)n1-c1ccccc1)Nc1ccc2c(c1)CCC2 | inactive
C=CC(C)(C)c1[nH]c2ccccc2c1C[C@@H]1NC(=O)[C@H](C)NC1=O | inactive
CCn1c(=O)c(-c2ccc(-c3cncs3)cc2Cl)cc2cnc(Nc3ccc(N4CCN(C)CC4)cc3)nc21 | inactive
C=C1C(=O)OC2/C=C(\COC(C)=O)CC/C=C(\C=O)CC(OC(=O)CC(C)C)C12 (stereo not given) | inactive
O=S(=O)(Cc1ccccc1)Nc1ccc(-c2ccc3c(cnn3-c3ccc(F)cc3)c2)c(C(F)(F)F)c1 | 20 µM (active)
C#CC(=O)N(c1ccc(OC)cc1OC)C(C(=O)NCC(=O)OCC)c1cccs1 (stereo not given) | inactive
COc1cc(CCc2ccc(OCC=C(C)C)cc2)cc(OC)c1OC | inactive
O=c1[nH]c([C@@H]2CCCN2)nc2c1oc1ccc(Cl)cc12 | inactive
CC(C)(C)c1ccc(C(=O)Nc2cc(Cl)c(Br)cc2C(=O)O)cc1 | 2.51 µM (active)
C=C(CCC1C(C)(O)CCC2C(C)(C)C(O)CCC12C)C(O)CO (stereo not given) | 39.8 µM (active)
CC1(C)CCC(C)(C)c2cc(C#Cc3ccc(C(=O)O)cc3)ccc21 | 1.58 µM (active)
Cc1cccc(-c2[nH]ncc2-c2ccc(F)c(-c3cnn(CCO)c3)c2)n1 | inactive
C=C1CCC[C@]2(C)CC/C(=C(/CO)C(=O)OC)C[C@@H]12 | 20 µM (active)
O=C(N[C@H](Cc1cscn1)C(=O)N[C@@H](CC1CCCCC1)[C@@H](O)[C@@H](O)C1CC1)c1nc2ccccc2[nH]1 | inactive
COc1cccc(CN(C(=O)CC(C)(C)C)[C@H]2C[C@H](C(=O)N3CCNCC3)N(Cc3ccc4c(c3)OCO4)C2)c1 | inactive
CCc1c(Cl)c(O)c(Cl)c(O)c1C(=O)O[C@H]1[C@H](O)[C@H](OC)[C@H](OC/C2=C\C=C\C[C@H](O)/C(C)=C\[C@H](CC)[C@@H](O[C@@H]3OC(C)(C)[C@@H](OC(=O)C(C)C)[C@H](O)[C@@H]3O)/C(C)=C/C(C)=C/C[C@@H]([C@@H](C)O)OC2=O)O[C@@H]1C | 11.2 µM (active)
C=C(C(=O)O)[C@@H]1CC=C(CCC(C)=O)[C@@H](C)CC1 | 56.2 µM (active)
O=C(c1ccc(F)cc1)N1CCCC(c2nc(-c3ccc(F)cc3)no2)C1 (stereo not given) | inactive
CC1OC(=O)C[C@@H]2C(C(=O)O)=CO[C@@H](O[C@H]3O[C@H](CO)[C@@H](O)[C@H](O)[C@H]3O)[C@H]12 (stereo not given in full) | inactive
NS(=O)(=O)c1ccc(N2CCN(CC[C@@H]3OCCc4ccccc43)CC2)cc1 | inactive
COc1ccc(C2=NC(c3ccc(Cl)cc3)C(c3ccc(Cl)cc3)N2C(=O)N2CCNC(=O)C2)c(OC(C)C)c1 (stereo not given) | inactive
Cc1csc(N(C(=O)CSc2ccc(-c3ccccc3)nn2)C2CC2)n1 | inactive
CC(C)[C@@H](c1ccc(C(F)(F)F)cc1CN(Cc1cc(C(F)(F)F)cc(C(F)(F)F)c1)c1nnn(C)n1)N1CCC(C(=O)O)CC1 | 3.16 µM (active)
CC(C)(C[C@@](O)(Cc1cc2ccncc2[nH]1)C(F)(F)F)c1cc(F)ccc1O | inactive
O=[N+]([O-])c1cn2c(n1)OC[C@@H](OCc1ccc(-c3ccc(OC(F)(F)F)cc3)nc1)C2 | inactive
